Results on eight compounds are retold here after PubChem BioAssay (NCI).

Common to all, as to assay: NCI-60 one-dose screen, 48 h (100 = growth as untreated, 0 = no growth, -100 = all killed)
One assay has as its system SK-MEL-2 melanoma. Particulars: 10 µM unless noted.
Another assay relates to EKVX NSCLC. Particulars: 10 µM unless noted.
In the next assay the test system is SN12C renal. The following applies: 10 µM unless noted.
For another assay, the system named is UO-31 renal. The following applies: 10 µM unless noted.
Another assay has as its system TK-10 renal. The following applies: 10 µM unless noted.
Another assay relates to ACHN renal. Particulars: 10 µM unless noted.
In a further assay the test system is CAKI-1 renal. The following applies: 10 µM unless noted.
For the next assay, the system named is HL-60(TB) leukemia. Particulars: 10 µM unless noted.
The next assay concerns CCRF-CEM leukemia. Particulars: 10 µM unless noted.
The test system of another assay is MOLT-4 leukemia. Particulars: 10 µM unless noted.
Another assay relates to SR leukemia. Particulars: 10 µM unless noted.
For another assay, the system named is OVCAR-8 ovarian. Particulars: 10 µM unless noted.
The next assay has as its system OVCAR-5 ovarian. The following applies: 10 µM unless noted.
The subject of a further assay is OVCAR-4 ovarian. Particulars: 10 µM unless noted.
The next assay deals with SK-OV-3 ovarian. Particulars: 10 µM unless noted.
Another assay deals with IGROV1 ovarian. Particulars: 10 µM unless noted.
A further assay deals with OVCAR-3 ovarian. The following applies: 10 µM unless noted.
A further assay has as its system HS 578T breast. The following applies: 10 µM unless noted.
For another assay, the system named is A498 renal. Particulars: 10 µM.
A further assay deals with RPMI-8226 leukemia. The following applies: 10 µM unless noted.

Compounds without any hit were thinned out: in the full panel of roughly 83,000, 20% have a hit.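 Assay: single dose, 48 h. Readout: percent growth (0 = no net growth; negative = cell death). Active: <10.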 Values without a mark were called inactive. Calls of active or inactive are those of the source.

Turning to `CN[C@]1(c2ccccc2Cl)CCCC[C@H]1NCCCN1CCN(C)CC1`, the growth was 103% with SK-MEL-2 melanoma; 92% in the assay on EKVX NSCLC; 97.4% in the assay on SN12C renal; 76.3% with UO-31 renal; 96.4% with TK-10 renal; 108% in the assay with ACHN renal. The growth in the assay on CAKI-1 renal is 87.3%; in the assay on HL-60(TB) leukemia, 93.9%; in the assay on CCRF-CEM leukemia it was 99.6%; in the assay with MOLT-4 leukemia it was 98.8%; in the assay on SR leukemia it was 111%; in the assay with OVCAR-8 ovarian, 97.2%. In addition, the growth was 104% in the assay on OVCAR-5 ovarian; 101% in the assay on OVCAR-4 ovarian; 105% with SK-OV-3 ovarian; 103% in the assay on IGROV1 ovarian; 102% with OVCAR-3 ovarian; 94.1% with HS 578T breast.
Regarding `Nc1c(F)cc(-c2nc3cc(F)ccc3[se]2)cc1Br`, the growth in the assay on SK-MEL-2 melanoma was 90.5%; in the assay on EKVX NSCLC, 32.7%; in the assay on SN12C renal it was 88.1%; in the assay on UO-31 renal it was 60.1%; in the assay on TK-10 renal, -4.6% (active); in the assay with ACHN renal it was 27.5%. Further, the growth is 31.4% in the assay on A498 renal; 95.9% with HL-60(TB) leukemia; 95.5% with CCRF-CEM leukemia; 91.2% in the assay on MOLT-4 leukemia; 15.7% in the assay with SR leukemia; 35.1% with RPMI-8226 leukemia. In addition, the growth is 93.1% with OVCAR-8 ovarian; 8.24% (active) with OVCAR-5 ovarian; 30.1% in the assay on OVCAR-4 ovarian; 39.7% with SK-OV-3 ovarian; 5.47% (active) in the assay with IGROV1 ovarian; 40.8% in the assay with OVCAR-3 ovarian. Moreover, the growth in the assay with HS 578T breast was 96.6%.
In the case of `COc1ccc2c(c1)c(-c1nc(-c3c[nH]c4ncccc34)cs1)cn2CCN1CCOCC1`, the growth with SK-MEL-2 melanoma is 61.3%; in the assay with EKVX NSCLC, 37.1%; in the assay with SN12C renal it was 43.6%; in the assay with UO-31 renal, 15.4%; in the assay on TK-10 renal, 42.3%; in the assay with ACHN renal it was 36.5%. The growth with A498 renal was 71.7%; in the assay on HL-60(TB) leukemia it was 61%; in the assay on CCRF-CEM leukemia, 41.6%; with MOLT-4 leukemia, 45.7%; in the assay with SR leukemia it was 45.5%; in the assay on RPMI-8226 leukemia it was 22.3%. The growth in the assay with OVCAR-8 ovarian is 37.9%; in the assay on OVCAR-5 ovarian, 82.9%; in the assay on OVCAR-4 ovarian, 28%; in the assay with SK-OV-3 ovarian it was 67.9%; with IGROV1 ovarian, 27.7%; in the assay with OVCAR-3 ovarian, 59%.
Consider `CN1C(=O)C(=Cc2cn(CCCCCCn3c4ccccc4c(=O)c4ccccc43)c3ccccc23)C(=O)N(C)C1=O`, for which the growth with SK-MEL-2 melanoma was 92.8%; in the assay on EKVX NSCLC it was 96.2%; in the assay on SN12C renal it was 104%; with UO-31 renal, 65.6%; in the assay with TK-10 renal, 111%; with ACHN renal it was 92.9%. Further, the growth was 110% with A498 renal; 79.3% in the assay on HL-60(TB) leukemia; 109% in the assay on CCRF-CEM leukemia; 97.5% in the assay on MOLT-4 leukemia; 77% in the assay on SR leukemia; 103% in the assay on RPMI-8226 leukemia. Further, the growth was 95.2% in the assay with OVCAR-8 ovarian; 77% in the assay with OVCAR-5 ovarian; 95.2% in the assay with OVCAR-4 ovarian; 87% with SK-OV-3 ovarian; 90.5% in the assay on IGROV1 ovarian; 102% in the assay on OVCAR-3 ovarian. Also, in the assay with HS 578T breast, the growth was 101%.
Turning to `CNC(=O)Oc1ccc2c(c1)OCO2`, the growth was 98.2% in the assay on SK-MEL-2 melanoma; 97.9% in the assay on EKVX NSCLC; 99.7% in the assay with SN12C renal; 98.1% with UO-31 renal; 101% in the assay on TK-10 renal; 99.3% in the assay with ACHN renal. The growth is 100% in the assay with CAKI-1 renal; 94.3% with HL-60(TB) leukemia; 111% with CCRF-CEM leukemia; 94.3% in the assay on MOLT-4 leukemia; 91.4% in the assay on SR leukemia; 101% with OVCAR-8 ovarian. Besides, the growth with OVCAR-5 ovarian is 106%; with OVCAR-4 ovarian, 116%; in the assay on SK-OV-3 ovarian it was 116%; with IGROV1 ovarian it was 104%; in the assay with OVCAR-3 ovarian, 119%; with HS 578T breast, 109%.
As to `CCCCCCCCCCCCCCCCCCOc1ccccc1COP(=O)(O)OOCC[N+](C)(C)C`, the growth in the assay with SK-MEL-2 melanoma was 35.9%; with EKVX NSCLC, 11.4%; in the assay with SN12C renal, -6.04% (active); in the assay on UO-31 renal, 38.5%; in the assay with TK-10 renal it was 3.59% (active); in the assay with ACHN renal, 8.89% (active). For the same compound, the growth in the assay with CAKI-1 renal is 1.63% (active); in the assay on HL-60(TB) leukemia, -42% (active); in the assay on CCRF-CEM leukemia it was -12.8% (active); with MOLT-4 leukemia, -36.1% (active); in the assay with SR leukemia, -8.81% (active); with OVCAR-5 ovarian, 40.5%. Further, the growth with OVCAR-4 ovarian was 34.6%; in the assay on SK-OV-3 ovarian, 36.2%; in the assay with IGROV1 ovarian, -74.1% (active); in the assay on OVCAR-3 ovarian, -29.2% (active); in the assay on HS 578T breast it was 15.6%.
Regarding `Nc1ccc(-c2nc3cc(F)ccc3[se]2)cc1F`, the growth is 97.7% in the assay with SK-MEL-2 melanoma; 49.2% with EKVX NSCLC; 83% in the assay on SN12C renal; 38.5% with UO-31 renal; 43.6% in the assay on TK-10 renal; 30.3% in the assay on ACHN renal. Also, the growth in the assay on A498 renal was 13.5%; in the assay with HL-60(TB) leukemia, 64.9%; in the assay with CCRF-CEM leukemia, 44.8%; in the assay on MOLT-4 leukemia, 63.5%; with SR leukemia, 15.5%; in the assay on RPMI-8226 leukemia, 63.2%. In addition, the growth was 92.3% in the assay on OVCAR-8 ovarian; 47.9% with OVCAR-5 ovarian; 65.8% in the assay with OVCAR-4 ovarian; 55.1% with SK-OV-3 ovarian; 38.7% with IGROV1 ovarian; 81% with OVCAR-3 ovarian. For the same compound, the growth in the assay on HS 578T breast is 103%.
`Cn1cc(-c2csc(-c3cn(CCN4CCOCC4)c4ccc(F)cc34)n2)c2cccnc21`: the growth in the assay with SK-MEL-2 melanoma is 15.8%; in the assay on EKVX NSCLC, 37.5%; with SN12C renal it was 61.4%; in the assay with UO-31 renal, 11%; with TK-10 renal it was 55.7%; with ACHN renal, 17.7%. Moreover, the growth is 68.1% with A498 renal; 1.01% (active) in the assay with HL-60(TB) leukemia; 12.4% in the assay with CCRF-CEM leukemia; 4.03% (active) in the assay with MOLT-4 leukemia; 33.7% in the assay with SR leukemia; 0.0619% (active) with RPMI-8226 leukemia. For the same compound, the growth is 4.93% (active) with OVCAR-8 ovarian; 75.3% in the assay with OVCAR-5 ovarian; 30.5% with OVCAR-4 ovarian; 78.7% in the assay with SK-OV-3 ovarian; 21% in the assay with IGROV1 ovarian; 32.3% with OVCAR-3 ovarian. The growth in the assay on HS 578T breast is 60.4%.
